PubChem BioAssay AID504329 (Southern Research Specialized Biocontainment Screening …, 2011)
In all, about 340,000 compounds went through this assay and about 1,000 (0.29%) were called active. Cut-off read from the data, not from the text of the source: inconclusive = inhibition above about 27% without an active follow-up result; inactive = below that. These entries were drawn from the full list. Potency and affinity values are given separately.

Test: H1N1 influenza NS1A inhibitors, functional cell based assay (AID 504329)
Conditions: percent inhibition, at 12.5 µM, hits give high values

| SMILES | inhibition |
| --- | --- |
| Cc1ccc(-c2nnn(CCOc3cccc(Br)c3)n2)cc1 | -6.07% (inactive) |
| c1ccc2nc3[nH]cnc3nc2c1 | 1.88% (inactive) |
| COc1ccc(NC(=O)CC2(CC(=O)N3CCOCC3)CCCC2)cc1Cl | -1.17% (inactive) |
| CC1CC(C)CN(S(=O)(=O)c2ccc(C(=O)Nc3nnc(C4CC4)o3)cc2)C1 (configuration not stated) | -2.79% (inactive) |
| CC(C)(C)NC(=O)C(c1ccccc1F)N(Cc1ccco1)C(=O)c1csnn1 (configuration not stated) | -1.84% (inactive) |
| O=C(O)C(c1ccccc1)N1C(=O)/C(=C\c2ccc(O)c(O)c2)SC1=S (configuration not stated) | 10.8% (inactive) |
| Cc1nc2ccc(C(=O)N/N=C/c3cc([N+](=O)[O-])ccc3O)cc2[nH]1 | 19% (inactive) |
| C(=N\Nc1nc2ccccc2[nH]1)/c1ccc2ncccc2c1 | -2.83% (inactive) |
| O=S1(=O)N=C(N/N=C/c2ccco2)c2ccccc21 | -20% (inactive) |
| O=S1(=O)N=C(N/N=C/c2cccs2)c2ccccc21 | 3.71% (inactive) |
| Oc1ccccc1/C=N/Nc1nn[nH]n1 | -4.08% (inactive) |
| COc1ccc(O)c(/C=N/Nc2nc3ccccc3[nH]2)c1 | -13.2% (inactive) |
| Cc1ccccc1/C=N/Nc1nc2ccccc2[nH]1 | -2.18% (inactive) |
| COc1ccc([N+](=O)[O-])cc1/C=N/Nc1nn[nH]n1 | -3.63% (inactive) |
| Cc1ccc(C(=O)N2CCN(c3ccccc3Cl)CC2)cc1[N+](=O)[O-] | -8.39% (inactive) |
| COCCn1c(-c2ccc(SC)cc2)nc2c1c(=O)[nH]c(=O)n2CC(C)C | 6.85% (inactive) |
| Cc1ccc(C)c(OC(C)C(=O)Nc2nccs2)c1 (configuration not stated) | -0.26% (inactive) |
| Cc1ccc(S(=O)(=O)N[C@H](C(=O)OCC(=O)NC(=O)Nc2ccc3c(c2)OCCO3)C(C)C)cc1 | -8.36% (inactive) |
| CC(=O)Nc1ccc(NC(=O)C(C)OC(=O)C(C)SCC(=O)Nc2ccc(C)cc2)cc1 (configuration not stated) | -10.9% (inactive) |
| N#Cc1ccccc1S(=O)(=O)N1CCN(CC(=O)Nc2ccccc2C(=O)NC2CC2)CC1 | -1.3% (inactive) |
| Fc1ccc(-c2csc(-c3ccccn3)n2)cc1F | -3.95% (inactive) |

| SMILES | inhibition |
| --- | --- |
| Cc1ccc2ccc3cccc4ccc1c2c34 | -18.9% (inactive) |
| COc1cnc(-c2ccccn2)nc1Sc1ccc(F)cc1 | 6.63% (inactive) |
| O=[N+]([O-])c1ccc(NN=Cc2cc(Br)ccc2O)nc1 | 6.5% (inactive) |
| O=[N+]([O-])c1ccc(/C=N/NC2=NS(=O)(=O)c3ccccc32)cc1 | 1.07% (inactive) |
| O=[N+]([O-])c1cc(Cl)cc(/C=N/Nc2nc3ccccc3s2)c1O | 3.56% (inactive) |
| O=[N+]([O-])c1ccc(O)c(/C=N/Nc2ccccc2Cl)c1 | -14.4% (inactive) |
| O=[N+]([O-])c1cccc(/C=N/NC2=NS(=O)(=O)c3ccccc32)c1 | -4.67% (inactive) |
| O=[N+]([O-])c1ccc(Cl)cc1C=NNc1ccccn1 | -1.7% (inactive) |
| O=[N+]([O-])c1ccc(/C=N/Nc2ccccn2)cc1 | -3.42% (inactive) |
| O=[N+]([O-])c1cccc(/C=N/Nc2ccccn2)c1 | 0.08% (inactive) |
| O=C(NCCc1ccc2c(c1)OCCO2)c1ccc([N+](=O)[O-])cc1Cl | -0.08% (inactive) |
| O=C(CSc1nnnn1-c1ccc2c(c1)OCO2)NCc1ccccc1 | 0.06% (inactive) |
| CCCCOc1c(Br)cc(CNCCCN2CCOCC2)cc1OC | 1.13% (inactive) |
| Cc1ccc(CNc2cc(C(=O)O)ccc2C)s1 | 14.2% (inactive) |
| O=C(NCc1ccccc1F)C1CCCN1S(=O)(=O)c1ccc(F)cc1 (configuration not stated) | 4.5% (inactive) |
| O=C(O)c1cccc(NC(=O)c2ccccc2NC(=O)c2ccco2)c1 | -7.51% (inactive) |
| CN(C)/C=C(\C(=O)c1cccc(Cl)c1)c1nnnn1-c1ccccc1 | -1.13% (inactive) |
| N=C(N)c1ccc(N)cc1 | 2.89% (inactive) |
| Nc1ccc(C(=O)C(=O)c2ccc(N)cc2)cc1 | 1.62% (inactive) |
| CCOC(=O)c1cc(CC)sc1NC(=O)CC1SC(N)=NC1=O (configuration not stated) | -8.66% (inactive) |
| Cc1ccc(S(=O)(=O)Cn2nnnc2C(CC(C)C)N2CCN(C3CCCC3)CC2)cc1 (configuration not stated) | -5.05% (inactive) |

| SMILES | inhibition |
| --- | --- |
| COc1cc(C(=O)N/N=C(\Cc2ncc[nH]2)c2ccccc2)cc(OC)c1OC | -5.85% (inactive) |
| COc1ccc(C(=O)N/N=C(\Cc2ncc[nH]2)c2ccccc2)cc1 | 1.55% (inactive) |
| CN(CC(=O)Nc1ccccc1Cl)C(=O)COC(=O)c1ccc(-c2ccc(O)cc2)cc1 | -4.29% (inactive) |
| CCC(=O)Nc1ccc(C(=O)N/N=C/c2c(C)[nH]c3ccccc23)cc1 | 10.2% (inactive) |
| CC(CNC(=O)c1cc(COc2c(F)cccc2F)on1)Oc1cccnc1 (configuration not stated) | 5.51% (inactive) |
| COc1ccc(/C=C/C(=O)NC(=S)NNC(=O)c2cnccn2)cc1 | 22% (inactive) |
| O=C(NNC(=S)NC(=O)c1cccnc1)c1ccc(Cl)cc1 | -8.92% (inactive) |
| O=C(NNC(=S)NC(=O)c1cccnc1)c1ccc(F)cc1 | 3.02% (inactive) |
| O=C(NNC(=O)c1cnccn1)c1ccc(Cl)cc1 | -1.07% (inactive) |
| O=C(/C=C/c1ccccc1)NC(=S)NNC(=O)c1cccnc1 | 11.7% (inactive) |
| O=C(NNC(=S)NC(=O)c1ccc(F)cc1)c1ccncc1 | -6.57% (inactive) |
| CSc1nsc(SCC(=O)N2CCCc3ccccc32)n1 | -4.75% (inactive) |
| COc1ccc(NC(C)=O)c2nc(C)c(C)nc12 | 2.97% (inactive) |
| CC1(C)OC(c2ccccc2)=C/C(=C/C=C2C(=O)NC(=O)NC2=O)O1 | 22.3% (inactive) |
| CC1(C)OC(c2ccccc2)=C/C(=C/C=Nc2ccccc2)O1 | -14.7% (inactive) |
| CCN(CC)C(=O)Oc1cc(=O)n2c3c(cccc13)CCC2 | 2.43% (inactive) |
| Cc1cc(C(=O)Nc2ccc3c(c2)OCO3)no1 | 6.49% (inactive) |
| O=C(COc1ccc(Cl)cc1Br)OCC(=O)c1ccc[nH]1 | -4.26% (inactive) |
| COc1cc(C2SCC(=O)Nc3c2c(=O)[nH]n3C2CCCCCC2)cc(OC)c1OC (configuration not stated) | 3.42% (inactive) |
| N#Cc1ccccc1OCC(=O)Nc1ccccc1C(=O)NC1CC1 | -6.65% (inactive) |
